# Compound activity: PubChem, several laboratories
# Compounds with a hit are over-represented: about 0.93% of the library has one in this group of screens.
# CFTR F508del cor: CFTR F508del correction in bronchial cells; CFBE cells, YFP halide quenching; stimulated with forskolin plus potentiator P3; % fluorescence drop versus neutral controls; activity (quench increase), % at 7.58 µM; 350,000 compounds, 0.36% hits;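 active = mean added fluorescence quench of at least 8% versus neutral control, with both replicates also reaching 8%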;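 also: cells transiently co-express mutant CFTR-F508del with the halide-sensitive YFP; corrector assay measuring rescue of mutant channel to the surface after 24 h compound exposure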
# HIF activator: HIF pathway transcriptional activation; activation, % at 7.5 µM (by protocol); 300,000 compounds, 0.32% hits; U2OS HRE-luciferase reporter, luminescence; normalized: DMSO 0%, desferrioxamine 100%;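 active = mean activation of at least 10% of the iron chelator positive control signal, with at least half of replicates also reaching 10%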
# 697 NFkB inh: inhibitors of the PMA/ionomycin-induced NF-kB reporter in 697 B cells; 697 B-cell NF-kB luciferase reporter, 16 h; 330,000 compounds, 0.33% hits; inhibition, % at 4 µM; in the data active = inhibition above about 35%
# Jurkat NFkB inh: inhibitors of the PMA/ionomycin-induced NF-kB reporter in Jurkat cells; PMA/ionomycin-induced NF-kB luciferase reporter, luminescence; inhibition, % at 4 µM; 330,000 compounds, 0.53% hits; AID 435003; in the data active = inhibition above about 50%
# * = called active by the depositor; . = no result shown.
SMILES,CFTR F508del cor,HIF activator,697 NFkB inh,Jurkat NFkB inh
O=C(Nc1ccncc1)Nc1cccc(Cl)c1,0,1,-18,-17
CCCC(=O)NC(c1ccccc1)c1ccc2cccnc2c1O (stereo not drawn),0,51*,-38,39
CCC(=O)N1CC2(C1)CN(C(=O)CC)[C@@H](CO)c1[nH]c3cc(OC)ccc3c12,1,.,.,.
C=CCN1C(=O)N(CC=C)c2cccc3cccc1c23,-3,-1,-7,9
COc1ccc(C(CC(=O)Nc2ccccc2OC)n2cccc2)cc1 (stereo not drawn),.,152*,-48,-5
CN(CC(=O)Nc1ccc(S(=O)(=O)N2CCCC2)cc1)CC(=O)Nc1cccc(F)c1,1,53*,0,-10
CCN(CC)c1ccc(NC(=O)CSc2nc3nc(C)cc(C)c3c(=O)[nH]2)cc1,-2,386*,-11,9
COc1cccc(-c2cccc(-c3nc(C(=O)NCC(F)(F)F)cc4c3[C@H](CCO)N([S@@](=O)C(C)(C)C)C4)c2)c1,11*,.,.,.
O=C(CCN1C(=O)/C(=C\c2cccs2)SC1=S)NC1=NCCS1,-1,3,-3,13
C[C@@H]1CCCCO[C@H](CN(C)C(=O)Nc2ccc3c(c2)OCO3)[C@@H](C)CN([C@@H](C)CO)C(=O)c2cc(NC(=O)c3ccccc3)ccc2O1,1,.,.,.
CC(=O)Nc1ccc(S(=O)(=O)Nc2ccc(S(=O)(=O)Nc3nccs3)cc2)cc1,1,23*,24,-1
Cc1cc(SCC(=O)N/N=C/c2ccc(O)cc2O)c(C)cc1Br,.,39*,-29,5
CCn1ccnc1C(O)c1ccccc1OC (stereo not drawn),.,27*,3,9
CCOC(=O)C1(C)NC(c2ccc(OC)cc2OC)C2C(=O)N(CC)C(=O)C21 (stereo not drawn),1,528*,19,8
Cc1noc(C)c1S(=O)(=O)N(C)C[C@@H]1OCCCC[C@H](C)Oc2ccc(NC(=O)Nc3ccc(F)cc3)cc2C(=O)N([C@H](C)CO)C[C@H]1C,-1,.,.,.
COc1ccc2c3c([nH]c2c1)[C@H](CO)N(C(=O)CN(C)C)CC31CN(Cc2ccccc2Cl)C1,-7,.,.,.
CO[C@H]1CN(C)C(=O)c2ccc(NS(=O)(=O)c3ccc(Cl)cc3)cc2OC[C@@H](C)NC[C@H]1C,-1,.,.,.
CN(C)c1ccc2c(c1)[C@@H]1C[C@@H](CC(=O)NCc3ccc(Oc4ccccc4)cc3)O[C@H](CO)[C@@H]1O2,17*,.,.,.
COc1ccc(NC(=O)CNC(=O)Cc2cccc3ccccc23)c(OC)c1,-2,93*,6,6
Nc1ccccc1C(=O)N1O[C@@H]2C=C[C@H]1C2,8.6*,.,7,.
CC(=O)Oc1ccc(N2C(=O)c3cccc4c([N+](=O)[O-])ccc(c34)C2=O)cc1,32*,-1,4,8
COc1ccc2c3c([nH]c2c1)[C@@H](CO)N(C(=O)c1cccc(F)c1)CC31CN(C(=O)c2cccc(F)c2)C1,-1,.,.,.
CC(Sc1ncnc2c1cnn2-c1ccccc1)C(=O)NCC1CCCO1 (stereo not drawn),-5,1,-19,-10
COc1cc(OC)c2c(-c3cccc(-c4ccc(OC)c(OC)c4)c3)cc(=O)oc2c1,9.2*,.,-28,.
Cc1ccc(O)c(/C=N/NC(=O)CN2CCCC2)c1,1,15*,1,11
SMILES,CFTR F508del cor,HIF activator,697 NFkB inh,Jurkat NFkB inh
CCc1ccc(/C=N/NC(=O)c2cc(-c3ccccc3OC)nc3ccccc23)s1,.,0,-3,-9
COc1ccc(CN(C)C[C@H]2OCCCC[C@@H](C)Oc3ccc(NS(=O)(=O)c4ccc(C)cc4)cc3C(=O)N([C@@H](C)CO)C[C@@H]2C)cc1,-2,.,.,.
Cc1nnc(NC(=O)C2COc3ccccc3O2)s1 (stereo not drawn),.,2,4,-2
O=C(Nc1nc(-c2ccccn2)cs1)c1cccc(-n2cnnn2)c1,7,20*,-26,16
C[C@@H]1CCCCO[C@@H](CN(C)Cc2ccncc2)[C@H](C)CN([C@@H](C)CO)C(=O)c2cc(NC(=O)CCC(F)(F)F)ccc2O1,-3,.,.,.
CC(C)(C)C1COc2ccccc2N1C(=O)c1cccc(Cl)c1 (stereo not drawn),9.5*,1,-7,-19
COc1ccc(OC)c(Nc2nc(-c3sc(NC(=O)C(C)(C)C)nc3C)cs2)c1,8.0*,-1,-25,-2
O=C(O)c1ccccc1C(=O)OC1CCCC2CCCC21 (stereo not drawn),-1,.,.,.
Cc1ccc2cc(CN(CC3CCCO3)C(=S)Nc3ccccc3)c(=O)[nH]c2c1C (stereo not drawn),12*,0,-129,37
Cc1ccccc1-c1nc(CS(=O)(=O)CC(=O)NCc2ccccc2)c(C)o1,8.8*,0,21,3
Cc1noc(C)c1S(=O)(=O)Nc1cccc2c1O[C@H](CN(C)Cc1ccc(C(=O)Nc3ccccc3N)cc1)[C@H](C)CN([C@H](C)CO)C2=O,-1,.,.,.
C[C@H]1CN([C@@H](C)CO)S(=O)(=O)c2ccc(/C=C/c3ccccc3)cc2O[C@@H]1CN(C)C(=O)Nc1ccc(F)cc1,10*,.,.,.
O=C(N/N=C\c1cc(Cl)ccc1O)c1ccc(S(=O)(=O)N2CCCCC2)cc1,.,45*,-67,32
CN1CCN(C(=O)C[C@@H]2CC[C@H]3[C@@H](COC[C@H](O)CN3CC3CCCCC3)O2)CC1,4,.,.,.
COc1ccc(NC(=O)N(C)C[C@@H]2OCc3ccccc3-c3c(n(C)c4ccccc34)C(=O)N([C@H](C)CO)C[C@@H]2C)cc1,-1,.,.,.
CCOc1ccc2[nH]c(C(=O)N/N=C/c3ccc(OC)cc3)cc2c1,18*,0,-9,47
COc1cccc(/C=N/NC(=O)c2c(C)nc3ccc(Br)cn23)c1O,.,32*,-7,49
COc1ccc(C2CC(c3cccc(Br)c3)=NN2c2ccc(S(N)(=O)=O)cc2)cc1 (stereo not drawn),10*,.,16,.
COc1cccc(C(=O)N(Cc2ccccc2)Cc2cc3cc4c(cc3[nH]c2=O)OCCO4)c1,.,-1,7,-3
O=C(C[C@H]1C=C[C@@H](NC(=O)Nc2cc(F)ccc2F)[C@H](CO)O1)NCc1ccccn1,-1,.,.,.
O=C(/C=C/c1ccc(Br)cc1)c1ccc(NC2=NCCCS2)cc1,1,1,-9,9
CCN[C@H]1CN(CCCOC)S(=O)(=O)c2sc(S(N)(=O)=O)cc21,10*,.,22,-1
CCOC(=O)c1c(C)c(C(=O)Nc2ccc3c(c2)OCO3)c(C)n1C,.,1,15,-6
COc1ccc(NC(=O)C2CCCN2C(=O)Nc2cccc(F)c2)cc1 (stereo not drawn),9.7*,0,9,7
CC(C)CCN(N=O)[C@@H](Cc1ccccc1)CN(N=O)[C@@H](Cc1ccccc1)CN(C)N=O,-3,-1,0,0
COc1cc(/C=C2/SC(=Nc3ccc(O)cc3)NC2=O)cc(OC)c1O,15*,0,-7,26
COc1ccc(C(=O)/C=C/C(=O)N(CC(=O)NC2CCCCC2)CC2CCCO2)c(O)c1 (stereo not drawn),-5,16*,-1,13
COc1cccc(-c2ccc([C@H]3[C@@H](CO)N(C(=O)c4ccccn4)[C@H]3C#N)cc2)c1,15*,.,.,.
